# Reference: paper PMC8384837, “Expanding the binding specificity for RNA recognition by a PUF domain”
# Columns and labels:
# Assay in all cases: yeast three-hybrid, YBZ-1, SC-Leu-His + 0.5 mM 3-AT, 4 days
# Conditions in all cases: tags: N-Gal4 AD-HA kept; label: inside an RPR1-promoter hybrid RNA with tandem MS2 sites; ssRNA
# PUM1 PUF domain R1-RGV = PUM1 PUF domain R1-RGV (Homo sapiens, UniProt Q14671 828-1176, S863R;R864G;Q867V)
# How it was run: (§1)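 Repeat regions from input (SC-Leu) and selection (SC-Leu-His + 0.5 mM 3-AT) plates were PCR-amplified and Illumina-sequenced after four days of growth. The cells were strain YBZ-1 with a LexA–MS2 coat fusion and a HIS3 reporter, co-expressing Pumilio-1 PUF domain libraries and matching RNA elements from a centromeric plasmid. The interaction score is the log change in variant frequency from input to selection, taken in log2 with a pseudocount of 1 for absent variants.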
# PUM1 PUF domain R3-MSR = PUM1 PUF domain R3-MSR (Homo sapiens, UniProt Q14671 828-1176, C935M;R936S;Q939R)
# How it was run: as §1
# PUM1 PUF domain R3-ARS = PUM1 PUF domain R3-ARS (Homo sapiens, UniProt Q14671 828-1176, C935A;Q939S)
# How it was run: as §1
# PUM1 PUF domain R7-RGF = PUM1 PUF domain R7-RGF (Homo sapiens, UniProt Q14671 828-1176, S1079R;N1080G;E1083F)
# How it was run: as §1
# PUM1 PUF domain R7-RSV = PUM1 PUF domain R7-RSV (Homo sapiens, UniProt Q14671 828-1176, S1079R;N1080S;E1083V)
# How it was run: as §1
# PUM1 PUF domain R7-LNG = PUM1 PUF domain R7-LNG (Homo sapiens, UniProt Q14671 828-1176, S1079L;E1083G)
# How it was run: as §1
# PUM1 PUF domain R2-RRH = PUM1 PUF domain R2-RRH (Homo sapiens, UniProt Q14671 828-1176, N899R;Y900R;Q903H)
# How it was run: as §1
# PUM1 PUF domain R7-KRC = PUM1 PUF domain R7-KRC (Homo sapiens, UniProt Q14671 828-1176, S1079K;N1080R;E1083C)
# How it was run: as §1
# PUM1 PUF domain R5-FHK = PUM1 PUF domain R5-FHK (Homo sapiens, UniProt Q14671 828-1176, C1007F;R1008H;Q1011K)
# How it was run: as §1
# PUM1 PUF domain R5-KHH = PUM1 PUF domain R5-KHH (Homo sapiens, UniProt Q14671 828-1176, C1007K;R1008H;Q1011H)
# How it was run: as §1
# PUM1 PUF domain R5-FRW = PUM1 PUF domain R5-FRW (Homo sapiens, UniProt Q14671 828-1176, C1007F;Q1011W)
# How it was run: as §1
# PUM1 PUF domain R5-GTQ = PUM1 PUF domain R5-GTQ (Homo sapiens, UniProt Q14671 828-1176, C1007G;R1008T)
# How it was run: as §1
# PUM1 PUF domain R4-DRC = PUM1 PUF domain R4-DRC (Homo sapiens, UniProt Q14671 828-1176, N971D;H972R;Q975C)
# How it was run: as §1
# PUM1 PUF domain R6-VFI = molecular target: T1, PUM1 PUF domain R6-VFI (Homo sapiens, UniProt Q14671 828-1176, N1043V;Y1044F;Q1047I)
# T1 sequence: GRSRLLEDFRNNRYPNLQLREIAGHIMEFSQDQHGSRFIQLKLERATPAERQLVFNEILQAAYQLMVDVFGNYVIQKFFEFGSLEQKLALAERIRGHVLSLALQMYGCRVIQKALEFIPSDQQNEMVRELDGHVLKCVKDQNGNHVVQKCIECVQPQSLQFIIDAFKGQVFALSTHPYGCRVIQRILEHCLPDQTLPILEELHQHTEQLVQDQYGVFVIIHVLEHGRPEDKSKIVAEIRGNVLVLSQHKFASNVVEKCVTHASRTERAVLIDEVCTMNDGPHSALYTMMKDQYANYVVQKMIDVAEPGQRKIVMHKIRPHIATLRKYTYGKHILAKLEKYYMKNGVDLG
# How it was run: as §1
# PUM1 PUF domain R4-WAA = PUM1 PUF domain R4-WAA (Homo sapiens, UniProt Q14671 828-1176, N971W;H972A;Q975A)
# How it was run: as §1
# PUM1 PUF domain R4-PHS = PUM1 PUF domain R4-PHS (Homo sapiens, UniProt Q14671 828-1176, N971P;Q975S)
# How it was run: as §1
# PUM1 PUF domain R4-API = PUM1 PUF domain R4-API (Homo sapiens, UniProt Q14671 828-1176, N971A;H972P;Q975I)
# How it was run: as §1
# PUM1 PUF domain R4-DRG = PUM1 PUF domain R4-DRG (Homo sapiens, UniProt Q14671 828-1176, N971D;H972R;Q975G)
# How it was run: as §1
# PUM1 PUF domain R4-MHW = PUM1 PUF domain R4-MHW (Homo sapiens, UniProt Q14671 828-1176, N971M;Q975W)
# How it was run: as §1
# PUM1 PUF domain R3-LSC = PUM1 PUF domain R3-LSC (Homo sapiens, UniProt Q14671 828-1176, C935L;R936S;Q939C)
# How it was run: as §1
sequence,measurement,setting,value
GGCUAGAACUAGUGGAUCCCCCGGCGCCCGGCGGCUCGAGCCCGGGUAAGUGUAAAUCGUCUGCAUGCCGCCGGGCGCCAUGCCUGCAGGUCGACUCUAGAAAACAUG,binding signal,PUM1 PUF domain R1-RGV,2.51 log2 enrichment (interaction score)
GGCUAGAACUAGUGGAUCCCCCGGCGCCCGGCGGCUCGAGCCCGGGUAAGUGUAAGUAGUCUGCAUGCCGCCGGGCGCCAUGCCUGCAGGUCGACUCUAGAAAACAUG,binding signal,PUM1 PUF domain R3-MSR,3.44 log2 enrichment (interaction score)
same,binding signal,PUM1 PUF domain R3-ARS,0.93 log2 enrichment (interaction score)
GGCUAGAACUAGUGGAUCCCCCGGCGCCCGGCGGCUCGAGCCCGGGUAAGUUUAAAUAGUCUGCAUGCCGCCGGGCGCCAUGCCUGCAGGUCGACUCUAGAAAACAUG,binding signal,PUM1 PUF domain R7-RGF,3.87 log2 enrichment (interaction score)
same,binding signal,PUM1 PUF domain R7-RSV,2.32 log2 enrichment (interaction score)
same,binding signal,PUM1 PUF domain R7-LNG,6.18 log2 enrichment (interaction score)
GGCUAGAACUAGUGGAUCCCCCGGCGCCCGGCGGCUCGAGCCCGGGUAAGUGUAAAUUGUCUGCAUGCCGCCGGGCGCCAUGCCUGCAGGUCGACUCUAGAAAACAUG,binding signal,PUM1 PUF domain R1-RGV,2.5 log2 enrichment (interaction score)
GGCUAGAACUAGUGGAUCCCCCGGCGCCCGGCGGCUCGAGCCCGGGUAAGUGUAAAGAGUCUGCAUGCCGCCGGGCGCCAUGCCUGCAGGUCGACUCUAGAAAACAUG,binding signal,PUM1 PUF domain R2-RRH,3.09 log2 enrichment (interaction score)
GGCUAGAACUAGUGGAUCCCCCGGCGCCCGGCGGCUCGAGCCCGGGUAAGUCUAAAUAGUCUGCAUGCCGCCGGGCGCCAUGCCUGCAGGUCGACUCUAGAAAACAUG,binding signal,PUM1 PUF domain R7-KRC,4.66 log2 enrichment (interaction score)
same,binding signal,PUM1 PUF domain R7-RSV,1.68 log2 enrichment (interaction score)
GGCUAGAACUAGUGGAUCCCCCGGCGCCCGGCGGCUCGAGCCCGGGUAAGUGUGAAUAGUCUGCAUGCCGCCGGGCGCCAUGCCUGCAGGUCGACUCUAGAAAACAUG,binding signal,PUM1 PUF domain R5-FHK,3.51 log2 enrichment (interaction score)
same,binding signal,PUM1 PUF domain R5-KHH,2.08 log2 enrichment (interaction score)
GGCUAGAACUAGUGGAUCCCCCGGCGCCCGGCGGCUCGAGCCCGGGUAAGUGUUAAUAGUCUGCAUGCCGCCGGGCGCCAUGCCUGCAGGUCGACUCUAGAAAACAUG,binding signal,PUM1 PUF domain R5-FRW,3.35 log2 enrichment (interaction score)
same,binding signal,PUM1 PUF domain R5-FHK,4.76 log2 enrichment (interaction score)
same,binding signal,PUM1 PUF domain R5-GTQ,2.42 log2 enrichment (interaction score)
GGCUAGAACUAGUGGAUCCCCCGGCGCCCGGCGGCUCGAGCCCGGGUAAGUGUAAAUAGUCUGCAUGCCGCCGGGCGCCAUGCCUGCAGGUCGACUCUAGAAAACAUG,binding signal,PUM1 PUF domain R5-FRW,1.07 log2 enrichment (interaction score)
same,binding signal,PUM1 PUF domain R4-DRC,5.15 log2 enrichment (interaction score)
same,binding signal,PUM1 PUF domain R6-VFI,3.71 log2 enrichment (interaction score)
same,binding signal,PUM1 PUF domain R4-WAA,1.39 log2 enrichment (interaction score)
same,binding signal,PUM1 PUF domain R4-PHS,5.43 log2 enrichment (interaction score)
same,binding signal,PUM1 PUF domain R4-API,3.05 log2 enrichment (interaction score)
same,binding signal,PUM1 PUF domain R3-ARS,4.04 log2 enrichment (interaction score)
same,binding signal,PUM1 PUF domain R4-DRG,2.71 log2 enrichment (interaction score)
same,binding signal,PUM1 PUF domain R5-GTQ,2.12 log2 enrichment (interaction score)
GGCUAGAACUAGUGGAUCCCCCGGCGCCCGGCGGCUCGAGCCCGGGUAAGUGUAUAUAGUCUGCAUGCCGCCGGGCGCCAUGCCUGCAGGUCGACUCUAGAAAACAUG,binding signal,PUM1 PUF domain R4-MHW,3.93 log2 enrichment (interaction score)
same,binding signal,PUM1 PUF domain R4-WAA,4.4 log2 enrichment (interaction score)
same,binding signal,PUM1 PUF domain R4-PHS,7.03 log2 enrichment (interaction score)
GGCUAGAACUAGUGGAUCCCCCGGCGCCCGGCGGCUCGAGCCCGGGUAAGUGUAAAAAGUCUGCAUGCCGCCGGGCGCCAUGCCUGCAGGUCGACUCUAGAAAACAUG,binding signal,PUM1 PUF domain R2-RRH,0.36 log2 enrichment (interaction score)
GGCUAGAACUAGUGGAUCCCCCGGCGCCCGGCGGCUCGAGCCCGGGUAAGUGUCAAUAGUCUGCAUGCCGCCGGGCGCCAUGCCUGCAGGUCGACUCUAGAAAACAUG,binding signal,PUM1 PUF domain R5-FRW,3.47 log2 enrichment (interaction score)
GGCUAGAACUAGUGGAUCCCCCGGCGCCCGGCGGCUCGAGCCCGGGUAAGUGUAAUUAGUCUGCAUGCCGCCGGGCGCCAUGCCUGCAGGUCGACUCUAGAAAACAUG,binding signal,PUM1 PUF domain R3-LSC,2.84 log2 enrichment (interaction score)
same,binding signal,PUM1 PUF domain R3-MSR,2.82 log2 enrichment (interaction score)
same,binding signal,PUM1 PUF domain R3-ARS,1.78 log2 enrichment (interaction score)
